Binding signal data for seven sequences are collected here from paper PMC7862700, “An all-to-all approach to the identification of sequence-specific readers for epigenetic DNA modifications on cytosine”.

What all share (assay): DAPPL (digital affinity profiling via proximity ligation, sequencing); 10 mM Tris-HCl pH 7.5, 50 mM NaCl, 1 mM DTT, 4% glycerol, room temperature, 30 min; GST-TFs on glutathione beads, 16-mer random dsDNA library, 0.1% formaldehyde crosslink after washing; high values mean tight binding
Holding throughout (details): protein: recombinant; tags: N-terminal GST; dsDNA, one strand shown

One test concerns the target T1, ERF (Homo sapiens, UniProt P50548 1-548).
T1 sequence: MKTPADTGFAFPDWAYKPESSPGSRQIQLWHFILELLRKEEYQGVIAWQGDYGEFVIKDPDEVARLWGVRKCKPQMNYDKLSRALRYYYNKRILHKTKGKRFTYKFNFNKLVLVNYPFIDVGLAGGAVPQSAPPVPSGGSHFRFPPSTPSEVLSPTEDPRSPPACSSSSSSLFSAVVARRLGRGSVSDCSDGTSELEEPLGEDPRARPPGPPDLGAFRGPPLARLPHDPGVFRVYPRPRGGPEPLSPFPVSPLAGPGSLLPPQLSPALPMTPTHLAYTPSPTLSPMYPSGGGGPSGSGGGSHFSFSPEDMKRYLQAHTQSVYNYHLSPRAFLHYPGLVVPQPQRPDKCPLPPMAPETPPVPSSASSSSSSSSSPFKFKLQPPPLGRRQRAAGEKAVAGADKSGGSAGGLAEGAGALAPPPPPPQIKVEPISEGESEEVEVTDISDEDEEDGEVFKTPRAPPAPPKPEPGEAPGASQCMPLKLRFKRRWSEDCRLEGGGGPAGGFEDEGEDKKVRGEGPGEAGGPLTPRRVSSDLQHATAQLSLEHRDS
In short, it runs like this: (§1)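 Binding signal is defined as a hexamer's read frequency for one factor over its frequency for the tag-only sample. To obtain reads, GST-fused human transcription factors were expressed in yeast, captured on glutathione beads, barcoded with DNA and pooled with that sample. Pools met 200 nmole of a 16-mer random double-stranded DNA library in Tris/NaCl/DTT/glycerol buffer for 30 min at room temperature before washing, 0.1% formaldehyde crosslinking, proximity ligation (BsaI/T4 ligase, 1 h, 37 °C), PCR and Illumina NextSeq500 sequencing.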

In another test the target is T2, ETV3L (Homo sapiens, UniProt Q6ZN32 1-361).
T2 sequence: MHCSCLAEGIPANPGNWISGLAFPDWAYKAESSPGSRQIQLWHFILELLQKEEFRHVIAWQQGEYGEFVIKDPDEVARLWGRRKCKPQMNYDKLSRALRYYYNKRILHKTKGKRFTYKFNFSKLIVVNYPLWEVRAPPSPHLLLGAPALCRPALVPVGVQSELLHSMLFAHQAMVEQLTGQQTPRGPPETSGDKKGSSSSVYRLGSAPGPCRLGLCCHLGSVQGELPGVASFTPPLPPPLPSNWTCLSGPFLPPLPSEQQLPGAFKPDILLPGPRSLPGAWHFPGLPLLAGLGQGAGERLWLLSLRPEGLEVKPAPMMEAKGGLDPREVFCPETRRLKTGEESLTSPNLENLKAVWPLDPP
Summed up:
as §1

The next test concerns the target T3, ETS2 (Homo sapiens, UniProt P15036 1-469).
T3 sequence: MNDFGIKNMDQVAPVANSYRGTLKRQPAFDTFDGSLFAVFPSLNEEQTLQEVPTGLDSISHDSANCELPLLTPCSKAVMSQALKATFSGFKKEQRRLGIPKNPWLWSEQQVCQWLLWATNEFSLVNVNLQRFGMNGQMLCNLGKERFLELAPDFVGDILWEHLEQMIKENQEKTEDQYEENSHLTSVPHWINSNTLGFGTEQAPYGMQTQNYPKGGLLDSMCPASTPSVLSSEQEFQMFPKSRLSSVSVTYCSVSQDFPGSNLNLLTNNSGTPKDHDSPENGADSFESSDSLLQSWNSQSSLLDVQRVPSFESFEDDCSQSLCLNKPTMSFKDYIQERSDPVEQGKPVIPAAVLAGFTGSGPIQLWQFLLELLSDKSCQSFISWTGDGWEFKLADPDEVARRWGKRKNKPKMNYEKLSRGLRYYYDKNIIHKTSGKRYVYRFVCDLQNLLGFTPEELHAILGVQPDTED
In short, it runs like this:
as §1

The next test has as its target T4, SPDEF (Homo sapiens, UniProt O95238 1-335).
T4 sequence: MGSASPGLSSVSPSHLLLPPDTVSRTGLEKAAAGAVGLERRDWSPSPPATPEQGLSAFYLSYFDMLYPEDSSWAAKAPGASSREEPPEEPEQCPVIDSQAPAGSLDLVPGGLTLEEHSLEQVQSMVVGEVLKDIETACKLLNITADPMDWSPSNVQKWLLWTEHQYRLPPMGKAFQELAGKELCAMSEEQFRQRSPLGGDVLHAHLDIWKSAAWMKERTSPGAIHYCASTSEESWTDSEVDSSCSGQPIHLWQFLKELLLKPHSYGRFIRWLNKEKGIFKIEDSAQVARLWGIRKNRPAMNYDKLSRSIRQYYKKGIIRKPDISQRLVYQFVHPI
In short, it runs like this:
as §1

Another test deals with T5, ETV7 (Homo sapiens, UniProt Q9Y603 1-341).
T5 sequence: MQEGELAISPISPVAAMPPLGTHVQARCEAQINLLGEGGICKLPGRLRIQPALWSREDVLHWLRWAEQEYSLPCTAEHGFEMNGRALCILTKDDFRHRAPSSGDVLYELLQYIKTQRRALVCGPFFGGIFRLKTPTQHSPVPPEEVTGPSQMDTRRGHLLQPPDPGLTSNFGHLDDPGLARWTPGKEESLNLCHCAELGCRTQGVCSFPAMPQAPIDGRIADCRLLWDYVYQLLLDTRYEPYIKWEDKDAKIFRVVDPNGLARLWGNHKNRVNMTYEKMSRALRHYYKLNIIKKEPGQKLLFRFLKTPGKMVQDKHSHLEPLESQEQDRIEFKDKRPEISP
In short, it runs like this: as §1

Another test has as its target T6, ELF5 (Homo sapiens, UniProt Q9UKW6-2 1-255).
T6 sequence: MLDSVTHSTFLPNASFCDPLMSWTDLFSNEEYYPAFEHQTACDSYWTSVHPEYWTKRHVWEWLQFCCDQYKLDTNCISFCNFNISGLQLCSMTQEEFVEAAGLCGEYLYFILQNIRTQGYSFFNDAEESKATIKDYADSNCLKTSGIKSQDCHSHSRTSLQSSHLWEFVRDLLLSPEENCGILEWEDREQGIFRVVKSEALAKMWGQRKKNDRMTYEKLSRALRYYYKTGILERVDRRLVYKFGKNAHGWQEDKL
Summed up:
as §1

The next test concerns the target T7, ETV3 (Homo sapiens, UniProt P41162-2 1-143).
T7 sequence: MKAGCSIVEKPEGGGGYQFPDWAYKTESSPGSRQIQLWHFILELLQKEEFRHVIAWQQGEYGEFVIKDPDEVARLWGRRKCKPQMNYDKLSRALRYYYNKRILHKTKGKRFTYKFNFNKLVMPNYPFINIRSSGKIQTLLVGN
Summed up: as §1

Another test has as its target ETV6 (Homo sapiens, UniProt P41212 1-452). Summed up:
as §1

ETV6, sequence (P41212 whole entry): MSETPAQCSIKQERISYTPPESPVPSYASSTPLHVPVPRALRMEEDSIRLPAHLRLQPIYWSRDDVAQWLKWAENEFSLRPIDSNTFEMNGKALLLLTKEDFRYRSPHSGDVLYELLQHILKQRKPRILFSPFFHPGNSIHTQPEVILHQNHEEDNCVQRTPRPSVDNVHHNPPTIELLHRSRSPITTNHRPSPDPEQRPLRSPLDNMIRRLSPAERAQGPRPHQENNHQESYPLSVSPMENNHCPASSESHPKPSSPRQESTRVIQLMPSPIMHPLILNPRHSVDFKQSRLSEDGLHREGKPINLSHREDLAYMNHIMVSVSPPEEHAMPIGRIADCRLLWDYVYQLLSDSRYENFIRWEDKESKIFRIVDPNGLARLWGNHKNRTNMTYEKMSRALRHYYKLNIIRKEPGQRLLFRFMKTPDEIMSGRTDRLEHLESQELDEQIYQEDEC

TATGCC: the binding signal is 1.16 fold enrichment (6-mer frequency, TF over GST control) in the test with ERF; 1.12 fold enrichment (6-mer frequency, TF over GST control) in the test with ETV3L; 1.21 fold enrichment (6-mer frequency, TF over GST control) with ETS2; 1.23 fold enrichment (6-mer frequency, TF over GST control) in the test with SPDEF; 1.19 fold enrichment (6-mer frequency, TF over GST control) with ETV7; 1.14 fold enrichment (6-mer frequency, TF over GST control) in the test with ELF5. The binding signal was 1.17 fold enrichment (6-mer frequency, TF over GST control) in the test with ETV3 and 1.22 fold enrichment (6-mer frequency, TF over GST control) in the test with ETV6.
On to GTATAC, for which the binding signal is 1.41 fold enrichment (6-mer frequency, TF over GST control) with ERF; 1.16 fold enrichment (6-mer frequency, TF over GST control) with ETV3L; 1.32 fold enrichment (6-mer frequency, TF over GST control) with ETS2; 1.3 fold enrichment (6-mer frequency, TF over GST control) with SPDEF; 1.2 fold enrichment (6-mer frequency, TF over GST control) with ETV7; 1.31 fold enrichment (6-mer frequency, TF over GST control) with ELF5. For the same sequence, the binding signal was 1.23 fold enrichment (6-mer frequency, TF over GST control) with ETV3 and 1.19 fold enrichment (6-mer frequency, TF over GST control) with ETV6.
With TATAGC, the binding signal was 1.24 fold enrichment (6-mer frequency, TF over GST control) with ERF; 1.25 fold enrichment (6-mer frequency, TF over GST control) with ETV3L; 1.18 fold enrichment (6-mer frequency, TF over GST control) with ETS2; 1.18 fold enrichment (6-mer frequency, TF over GST control) with SPDEF; 1.19 fold enrichment (6-mer frequency, TF over GST control) in the test with ETV7; 1.13 fold enrichment (6-mer frequency, TF over GST control) with ELF5. In addition, the binding signal with ETV3 is 1.2 fold enrichment (6-mer frequency, TF over GST control); in the test with ETV6, 1.15 fold enrichment (6-mer frequency, TF over GST control).
CGACAT: the binding signal is 1.34 fold enrichment (6-mer frequency, TF over GST control) with ERF; 1.22 fold enrichment (6-mer frequency, TF over GST control) in the test with ETV3L; 1.32 fold enrichment (6-mer frequency, TF over GST control) with ETS2; 1.4 fold enrichment (6-mer frequency, TF over GST control) with SPDEF; 1.23 fold enrichment (6-mer frequency, TF over GST control) in the test with ETV7; 1.33 fold enrichment (6-mer frequency, TF over GST control) with ELF5. Further, the binding signal in the test with ETV3 was 1.37 fold enrichment (6-mer frequency, TF over GST control); with ETV6, 1.42 fold enrichment (6-mer frequency, TF over GST control).
With TTCATC, the binding signal was 1.21 fold enrichment (6-mer frequency, TF over GST control) with ERF; 1.24 fold enrichment (6-mer frequency, TF over GST control) in the test with ETV3L; 1.17 fold enrichment (6-mer frequency, TF over GST control) with ETS2; 1.36 fold enrichment (6-mer frequency, TF over GST control) with SPDEF; 1.25 fold enrichment (6-mer frequency, TF over GST control) with ETV7; 1.23 fold enrichment (6-mer frequency, TF over GST control) in the test with ELF5. Besides, the binding signal with ETV3 was 1.26 fold enrichment (6-mer frequency, TF over GST control); with ETV6, 1.23 fold enrichment (6-mer frequency, TF over GST control).
Turning to GTACTC, the binding signal was 1.06 fold enrichment (6-mer frequency, TF over GST control) with ERF; 1.15 fold enrichment (6-mer frequency, TF over GST control) in the test with ETV3L; 1.13 fold enrichment (6-mer frequency, TF over GST control) in the test with ETS2; 1.02 fold enrichment (6-mer frequency, TF over GST control) with SPDEF; 1 fold enrichment (6-mer frequency, TF over GST control) in the test with ETV7; 1.12 fold enrichment (6-mer frequency, TF over GST control) in the test with ELF5. The binding signal with ETV3 was 1.11 fold enrichment (6-mer frequency, TF over GST control); in the test with ETV6, 1.14 fold enrichment (6-mer frequency, TF over GST control).
For AACAAG, the binding signal with ERF is 1.19 fold enrichment (6-mer frequency, TF over GST control); with ETV3L, 1.18 fold enrichment (6-mer frequency, TF over GST control); with ETS2, 1.06 fold enrichment (6-mer frequency, TF over GST control); in the test with SPDEF it was 1.05 fold enrichment (6-mer frequency, TF over GST control); with ETV7, 1.14 fold enrichment (6-mer frequency, TF over GST control); with ELF5 it was 1.22 fold enrichment (6-mer frequency, TF over GST control). For the same sequence, the binding signal with ETV3 was 1.11 fold enrichment (6-mer frequency, TF over GST control); with ETV6 it was 1.12 fold enrichment (6-mer frequency, TF over GST control).
